Experimental data from the supplement of paper PMC7366291.
Structures can show the parent of a compound that is named as a salt. ± gives the standard deviation or the standard deviation of the averaged measurements.

Columns and labels:
Settings in all cases: 25 µM; exposure: 24-48 hpf
[1] = system: Danio rerio Tg(wt1b:EGFP) embryo, pronephros; test: glomerular separation, fold change vs DMSO control; higher = glomeruli further apart (abnormal)
Outline: (§1)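 Distances and angles describing the pronephros were computed by a Fiji macro from 16 reference points set manually on maximum projections of dorsal images. These images came from dechorionated Tg(wt1b:EGFP) zebrafish embryos held in agarose-filled 96-well plates after exposure to 25 μM compound in 0.5% DMSO, in HEPES-buffered E3 with 0.003% PTU, from 24 to 48 hpf at 28.5°C. Any value more than 2 SD from the feature mean was excluded. Features are stated as fold change relative to the mean of same-day DMSO-treated embryos.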

[2] = system: Danio rerio Tg(wt1b:EGFP) embryo, pronephros; test: glomerular width (mean of left and right), fold change vs DMSO control; higher = wider glomerulus
Outline: as §1

[3] = system: Danio rerio Tg(wt1b:EGFP) embryo, pronephros; test: fraction of imaged embryos annotated as normal kidney; higher = less nephrotoxic; extreme values may be limits of the assay
Outline: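 Dechorionated Tg(wt1b:EGFP) zebrafish embryos were exposed in 12-well plates to 25 μM compound in 0.5% DMSO, 5 mM HEPES-buffered E3 with 0.003% PTU, from 24 to 48 hpf at 28.5°C. Tricaine-anaesthetised larvae were oriented dorsally in agarose-filled 96-well plates, and pronephroi were imaged by widefield fluorescence (470 nm, 10 z-slices). Each embryo was manually annotated from maximum projections. The read-out is the fraction of embryos per treatment assigned to the normal-kidney category.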

[4] = system: Danio rerio Tg(wt1b:EGFP) embryo, pronephros; test: pronephric angle neck segment to proximal convoluted tubule (mean of left and right), fold change vs DMSO control; higher = larger pronephric angle
Outline: as §1

Row | Structure (SMILES) | glomerular separation [1] | glomerular width [2] | fraction of imaged embryos annotated as normal kidney [3] | pronephric angle neck segment [4]
1 | CC(C(=O)O)c1ccc2c(c1)Cc1cccnc1O2 (stereo not drawn) [Pranoprofen] | 0.724 ± 0.18 | 0.956 ± 0.035 | 0.583 | 1.049 ± 0.01
2 | CC(C)NCC(O)COc1ccc(COCCOC(C)C)cc1 (stereo not drawn) [Bisoprolol fumarate] | 1.2 ± 0.41 | 1.07 ± 0.03 | 0.583 | 0.999 ± 0.083
3 | C[C@]12CC[C@H]3C(=CCc4cc(O)ccc43)[C@@H]1CCC2=O [Equilin] | 1.59 ± 0.67 | 0.988 ± 0.038 | 0.25 | 1.17 ± 0.015
4 | O=c1[nH]c(=O)n([C@H]2C[C@H](O)[C@@H](CO)O2)cc1F [Floxuridine] | 0.88 ± 0.33 | 0.972 ± 0.015 | 0.5 | 1.05 ± 0.016
5 | CC(=O)N(O)CCCCCNC(=O)CCC(=O)N(O)CCCCCNC(=O)CCC(=O)N(O)CCCCCN [Deferoxamine mesylate] | 0.888 ± 0.3 | 1.02 ± 0.042 | 0.917 | 1.01 ± 0.018
6 | COc1ccccc1OCC(O)COC(N)=O (stereo not drawn) [Methocarbamol] | 1.02 ± 0.45 | 1.05 ± 0.03 | 0.833 | 1 ± 0.013
7 | COC(=O)C1=C(C)NC(C)=C(C(=O)OC(C)C)C1c1cccc2nonc12 (stereo not drawn) [Isradipine] | 4.38 ± 1.4 | 0.666 ± 0.037 | 0 | 1.007 ± 0.0069
8 | Cc1cccc(C)c1OCC(C)N (stereo not drawn) [Mexiletine hydrochloride] | 0.9 ± 0.27 | 0.98 ± 0.033 | 0.917 | 0.98 ± 0.041
9 | NC1CCN(c2nc3c(cc2F)c(=O)c(C(=O)O)cn3-c2ccc(F)cc2F)C1 (stereo not drawn) [Tosufloxacin hydrochloride] | 0.995 ± 0.36 | 1.07 ± 0.074 | 0.833 | 1.038 ± 0.0028
10 | CC(=O)OCC(=O)[C@@]1(O)CC[C@H]2[C@@H]3CCC4=CC(=O)CC[C@]4(C)[C@@]3(F)[C@@H](O)C[C@@]21C [Fludrocortisone acetate] | 1.6 ± 0.63 | 1.23 ± 0.023 | 0.583 | 1.18 ± 0.16
11 | CCC1(c2ccccc2)C(=O)NCNC1=O [Primidone] | 0.835 ± 0.33 | 1.0079 ± 0.00034 | 0.917 | 1.03 ± 0.025
12 | Cc1c(F)c(N2CCNC(C)C2)cc2c1c(=O)c(C(=O)O)cn2C1CC1 (stereo not drawn) [Grepafloxacin] | 0.897 ± 0.35 | 1.033 ± 0.0021 | 0.75 | 0.985 ± 0.013
